Source: PubChem BioAssay (NCATS)
Records with an inconclusive call do not appear. Where a call stands in place of a potency, no number is given. Active and inactive are the calls of the source. Unless noted, calls come from the whole dose curve; as a rule, active = well fitted curve in the direction sought with a large enough effect; inconclusive = small, poorly fitted or top-dose-only effect, or another doubt; inactive = no such curve, though single readings can be large; an effect the other way counts as inactive or inconclusive.

What was measured:
[1] = Viability counterscreen for antagonist of constitutive androstane receptor (CAR) against the NCATS DSHEA and TCM libraries (AID 1794837);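 note: compound exposure lasted 24 h before viability reading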
Outline: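 Fluorescence from CellTiter-Fluor reports live-cell protease activity in HepG2-CYP2B6-hCAR cells treated for 24 h with substances alongside 48 uM CITCO.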

[2] = Viability counterscreen for agonist of constitutive androstane receptor (CAR) against the NCATS DSHEA and TCM libraries (AID 1794838);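 note: cells exposed to compound for 24 h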
Outline: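 In agonist mode, PK11195 is added at 0.75 uM final to HepG2-CYP2B6-hCAR cells dosed with test substances. Cultures incubate 24 h at 37C before a protease-based fluorogenic viability readout.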

[3] = target: Nuclear receptor subfamily 1 group I member 3 (Homo sapiens) (UniProt Q14994); assay: Primary qHTS for agonist of constitutive androstane receptor (CAR) against the NCATS DSHEA and TCM libraries (AID 1794839);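 note: HepG2 cells expressing human CAR with a CYP2B6 reporter plus PK11195 antagonist; luciferase reporter luminescence read with ONE-Glo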
Nuclear receptor subfamily 1 group I member 3 (Homo sapiens), sequence (Q14994 whole entry, looked up): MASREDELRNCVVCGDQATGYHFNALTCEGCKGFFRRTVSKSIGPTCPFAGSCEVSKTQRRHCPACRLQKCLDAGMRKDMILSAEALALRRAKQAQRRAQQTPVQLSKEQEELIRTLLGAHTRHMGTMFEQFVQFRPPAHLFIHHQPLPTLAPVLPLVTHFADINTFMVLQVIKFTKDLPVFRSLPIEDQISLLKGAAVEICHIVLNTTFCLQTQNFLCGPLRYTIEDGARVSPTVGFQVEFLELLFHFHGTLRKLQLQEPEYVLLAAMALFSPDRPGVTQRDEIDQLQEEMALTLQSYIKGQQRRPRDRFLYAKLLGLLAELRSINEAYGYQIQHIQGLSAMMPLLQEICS
Outline: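 Cells stably carrying hCAR and a CYP2B6 reporter (HepG2 background) are seeded and allowed 5 h to adhere. Substances at multiple concentrations are added alongside 0.75 µM PK11195, and luciferase signal is measured after 24 h.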

[4] = HepG2 viability counterscreen (readout 2: ATP content) against the NCATS DSHEA and TCM libraries (AID 1794840);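 note: HepG2 cells exposed to substances for about 24 h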
Outline: (§1)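 Cytotoxicity was assessed in HepG2 cells plated at 1,000 cells/well and exposed for about 24 hours to a concentration series. Protease activity and ATP content were measured sequentially in each well.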

[5] = HepG2 viability counterscreen (readout 1: protease activity) against the NCATS DSHEA and TCM libraries (AID 1794841);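 note: cells exposed to compounds for about 24 h before the protease read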
Outline: as §1

[6] = target: Glutathione peroxidase 1 (Homo sapiens) (UniProt P07203); assay: Primary qHTS Assay for Inhibitors of Recombinant Selenoprotein Glutathione Peroxidase 1 (GPX1) (AID 1845191); note: nearly all actives have a fitted effect of over 65% in size
Glutathione peroxidase 1 (Homo sapiens), sequence (P07203 whole entry, looked up): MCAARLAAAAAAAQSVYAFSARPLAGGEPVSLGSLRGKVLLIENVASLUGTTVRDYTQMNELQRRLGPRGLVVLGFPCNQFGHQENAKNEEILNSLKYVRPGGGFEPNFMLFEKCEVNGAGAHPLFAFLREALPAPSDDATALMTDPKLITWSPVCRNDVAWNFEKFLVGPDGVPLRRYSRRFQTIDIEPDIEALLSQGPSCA
Outline: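 GPX1 10 nM, GR 100 nM, GSH 1 mM, NADPH 0.5 mM, CHP 0.5 mM (final). 30-min cpd preincubation, RT. Ex340/Em450 read t=0, t=15 min.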

[7] = target: Phospholipid hydroperoxide glutathione peroxidase GPX4 (Homo sapiens) (UniProt P36969); assay: Primary qHTS Assay for Inhibitors of Recombinant Selenoprotein Glutathione Peroxidase 4 (GPX4) (AID 1845192); note: nearly all actives have a fitted effect of over 65% in size
Phospholipid hydroperoxide glutathione peroxidase GPX4 (Homo sapiens), sequence (P36969 whole entry, looked up): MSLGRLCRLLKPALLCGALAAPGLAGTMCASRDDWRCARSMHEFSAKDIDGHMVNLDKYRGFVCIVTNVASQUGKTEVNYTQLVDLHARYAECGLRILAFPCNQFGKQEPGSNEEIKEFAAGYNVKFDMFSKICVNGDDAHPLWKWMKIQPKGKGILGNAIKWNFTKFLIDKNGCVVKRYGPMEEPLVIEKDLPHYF
Outline: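 qHTS, GR-coupled: GPX4 200 nM + cpd 30 min RT → GSH 1 mM, NADPH 0.5 mM, GR 100 nM → CHP 0.5 mM start; fluor 340/450 at t0 and t15 min; no-enzyme wells as control.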

[8] = target: Luciferin 4-monooxygenase (Photinus pyralis) (UniProt P08659); assay: Primary firefly luciferase (FLuc) qHTS assay for identification of artifact compounds. (AID 1845220); note: nearly all actives have a fitted effect of over 60% in size
Outline: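 In this counter-screen for luciferase artifacts, test compounds met substrate (10 uM each luciferin and ATP) before 10 nM enzyme started the reaction. Light output was measured 5 min later.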

[9] = Primary fluorescence-based thiol-reactive (MSTI) qHTS assay for identification of artifact compounds. (AID 1845221); note: nearly all actives have a fitted effect of over 65% in size; note: potency is the fitted concentration of half-maximal effect;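 for activity change, negative = thiol reactive: thiol-reactive compounds lower the probe fluorescence signal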
Outline: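 A multi-concentration qHTS design tested compounds against 4 uM MSTI, pH 7.4 phosphate-buffered saline. Plates were protected from light for 1 h at room temperature before imaging fluorescence.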

[10] = test system: Nanoluciferase (engineered Oplophorus gracilirostris luciferase); assay: Primary Nanoluciferase (NLuc) qHTS assay for identification of artifact compounds. (AID 1845222);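 note: NLuc secreted into diluted conditioned medium of S16 cells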
Outline: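 Using secreted nanoluciferase in S16 culture medium (0.22 um filtered, 1:55 dilution), compounds were preincubated 15 min at RT. Signal was generated with Nano-Glo reagent (1:100) over 5 min.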

[11] = Primary redox qHTS assay for identification of artifact compounds. (AID 1845223)
Outline: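 Redox-cycling detection via DTT (250 uM final) oxidation coupled to Amplex Red (25 uM)/HRP (250 mU/mL) in HBSS. 15 min preincubation plus 30 min after DTT, room temperature. Ex/Em 525/598 nm; 4-parameter Hill fit against DMSO and 10 uM DA3003.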

[12] = target: Cytochrome P450 2D6 (Homo sapiens) (UniProt P10635); assay: qHTS for inhibitors of CYP2D6 against the NCATS DSHEA and TCM libraries (AID 1919972)
Cytochrome P450 2D6 (Homo sapiens), sequence (P10635 whole entry, looked up): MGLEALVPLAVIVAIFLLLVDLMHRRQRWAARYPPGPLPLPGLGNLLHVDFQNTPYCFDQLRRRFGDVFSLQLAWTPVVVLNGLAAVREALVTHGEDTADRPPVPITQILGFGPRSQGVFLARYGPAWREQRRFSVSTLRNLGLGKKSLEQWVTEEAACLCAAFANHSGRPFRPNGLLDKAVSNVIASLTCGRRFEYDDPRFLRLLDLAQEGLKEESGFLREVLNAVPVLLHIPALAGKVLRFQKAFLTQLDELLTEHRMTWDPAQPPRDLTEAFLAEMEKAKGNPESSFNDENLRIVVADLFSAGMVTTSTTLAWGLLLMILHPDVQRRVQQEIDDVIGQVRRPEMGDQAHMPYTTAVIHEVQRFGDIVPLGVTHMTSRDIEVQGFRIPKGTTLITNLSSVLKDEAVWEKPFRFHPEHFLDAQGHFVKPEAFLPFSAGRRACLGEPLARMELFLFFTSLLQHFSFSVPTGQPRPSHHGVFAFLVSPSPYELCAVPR
Outline: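 qHTS, concentration–response format with most substances from 19.5 nM. CYP2D6 + pro-luciferin substrate, 15 min with compound, then 1x NADPH regen, 30–45 min RT dark. Glo detection 30 min, luminescence. Quinidine control.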

[13] = target: Catechol O-methyltransferase (Homo sapiens) (UniProt P21964); assay: Confirmatory Screen for Target Class Profiling of Small Molecule Inhibitors of Methyltransferases (AID 1745852; calls by dose curve; note: potency is the fitted concentration of half-maximal effect); settings: MTase-Glo luminescence, SAH detection, recombinant enzyme; measured here: COMT max response; stronger effect = lower value
Catechol O-methyltransferase (Homo sapiens), sequence (P21964 whole entry, looked up): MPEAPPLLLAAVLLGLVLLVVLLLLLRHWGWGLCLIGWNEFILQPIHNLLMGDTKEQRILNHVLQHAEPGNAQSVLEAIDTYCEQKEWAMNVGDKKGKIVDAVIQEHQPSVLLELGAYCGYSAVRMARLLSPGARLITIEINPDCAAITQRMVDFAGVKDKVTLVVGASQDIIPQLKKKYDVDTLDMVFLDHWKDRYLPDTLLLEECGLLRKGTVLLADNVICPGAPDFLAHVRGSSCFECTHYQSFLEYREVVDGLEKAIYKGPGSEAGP

[14] = target: Guanidinoacetate N-methyltransferase (Homo sapiens) (UniProt Q14353); assay: as above; settings: activity change, negative = inhibition: at 57.3 µM (top of the series) unless noted
[15] = target: Nicotinamide N-methyltransferase (Homo sapiens) (UniProt P40261); assay: as above; settings: MTase-Glo luminescence, SAH detection, recombinant enzyme; measured here: NNMT max response; stronger effect = lower value
Nicotinamide N-methyltransferase (Homo sapiens), sequence (P40261 whole entry, looked up): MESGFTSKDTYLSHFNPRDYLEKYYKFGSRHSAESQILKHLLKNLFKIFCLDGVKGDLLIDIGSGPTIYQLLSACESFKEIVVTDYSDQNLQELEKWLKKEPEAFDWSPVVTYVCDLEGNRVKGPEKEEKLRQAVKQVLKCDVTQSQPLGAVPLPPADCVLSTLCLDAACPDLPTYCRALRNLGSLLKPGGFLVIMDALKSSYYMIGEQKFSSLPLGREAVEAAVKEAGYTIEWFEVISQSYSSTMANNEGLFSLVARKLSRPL

[16] = target: Phenylethanolamine N-methyltransferase (Homo sapiens) (UniProt P11086); assay: as above; settings: MTase-Glo luminescence, SAH detection, recombinant enzyme; measured here: PNMT max response; stronger effect = lower value
Phenylethanolamine N-methyltransferase (Homo sapiens), sequence (P11086 whole entry, looked up, the tested form may be a part): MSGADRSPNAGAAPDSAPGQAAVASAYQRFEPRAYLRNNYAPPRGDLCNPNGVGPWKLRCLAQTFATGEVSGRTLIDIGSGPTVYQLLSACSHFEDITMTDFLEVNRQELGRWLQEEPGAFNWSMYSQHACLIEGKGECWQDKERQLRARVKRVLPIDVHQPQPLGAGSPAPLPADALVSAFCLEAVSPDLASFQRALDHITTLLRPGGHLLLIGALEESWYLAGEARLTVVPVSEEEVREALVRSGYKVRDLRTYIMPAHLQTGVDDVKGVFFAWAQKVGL

[17] = Primary qHTS for inhibitors of nuclear receptor binding SET domain protein 2 (NSD2) in an RCH-ACV wild type WT cells (2C) (AID 1645877); note: nearly all actives have a fitted effect of over 70% in size; note: potency is the fitted concentration of half-maximal effect

SMILES: C[C@@]12CC[C@@H]3[C@@](CC[C@H]4[C@@]3(C)CCC[C@@]4(C)C(=O)O)(CC1=O)C2
- outcome [1]: inactive
- outcome [2]: inactive
- outcome [3]: inactive
- outcome [4]: inactive
- outcome [5]: inactive
- Potency [6]: inactive
- Potency [7]: inactive
- Potency [8]: inactive
- Potency [9]: inactive
- Potency [10]: inactive
- Potency [11]: inactive
- outcome [12]: inactive

SMILES: C=C1C(=O)OC2CC3(C)C(CC12)C(C)=CC(O)C3OC(C)=O (stereo not drawn)
- activity [13]: -65.4%
- activity change, negative = inhibition [14]: 0%
- activity [15]: 1.24%
- activity [16]: -2.5%
- Potency [6]: inactive
- Potency [7]: inactive
- Potency [8]: inactive
- Potency [9]: 5.85 µM (active)
- Potency [10]: inactive
- Potency [11]: inactive

SMILES: Cc1ccc(S(=O)(=O)Cc2nc(-c3ccc(C(=O)NCc4cccnc4)cc3)oc2C)cc1
- Potency [17]: 0.0186 µM (active)
- Potency [9]: inactive
- Potency [10]: inactive
- Potency [11]: inactive

SMILES: COc1cc2c(cc1OC)N1C(=O)C[C@]34C=CCN5CC[C@@H]2[C@@H](CC3)[C@]514
- activity [13]: -18.8%
- Potency [14]: inactive
- activity [15]: 1.78%
- activity [16]: 3.88%
- Potency [6]: inactive
- Potency [7]: inactive
- Potency [8]: inactive
- Potency [9]: inactive
- Potency [10]: inactive
- Potency [11]: inactive

SMILES: Cc1nc2ccc(Oc3ccc(F)cc3)cc2c(=O)n1C[C@H]1CCCN(C(C)C)C1
- Potency [6]: inactive
- Potency [7]: inactive
- Potency [8]: inactive
- Potency [9]: inactive
- Potency [10]: inactive

SMILES: CC1=C(C(=O)OCc2ccccc2)C(c2ccc(-c3ccccc3)cc2)NC(=O)N1CCCCCC(=O)O (stereo not drawn)
- activity [13]: -3.43%
- activity change, negative = inhibition [14]: 0%
- activity [15]: -35.4%
- activity [16]: 2.18%
- Potency [6]: inactive
- Potency [8]: inactive
- Potency [9]: inactive
- Potency [10]: inactive
- Potency [11]: inactive

SMILES: C=C1C(=O)OC2/C=C(\CO)CC/C=C(\C=O)CC(OC(=O)CC(C)C)C12 (stereo not drawn)
- activity [13]: -71%
- activity change, negative = inhibition [14]: -0.648%
- activity [15]: -4.38%
- activity [16]: -2.45%
- Potency [6]: inactive
- Potency [7]: inactive
- Potency [8]: inactive
- Potency [9]: 16.5 µM (active)
- Potency [10]: inactive

SMILES: C=C(C(=O)O)C1CC(O)C2(C)CCCC(=C)C2C1 (stereo not drawn)
- activity [13]: -51%
- activity change, negative = inhibition [14]: 0%
- activity [15]: 4.87%
- activity [16]: 3.46%
- Potency [7]: inactive
- Potency [8]: inactive
- Potency [9]: inactive
- Potency [10]: inactive
- Potency [11]: inactive

SMILES: Cc1cc(=O)oc2c(C=O)c(O)ccc12
- activity [13]: -6.39%
- Potency [14]: 17.1 µM (active)
- activity [15]: -24%
- activity [16]: -37.6%
- Potency [8]: inactive
- Potency [10]: inactive
- Potency [11]: inactive

SMILES: Cc1ccc(-c2ccc3c(ccc4sc5c(c43)NC[C@@H](C)NC5=O)n2)cn1
- Potency [17]: 16.6 µM (active)
- Potency [8]: inactive
- Potency [9]: inactive
- Potency [10]: inactive
- Potency [11]: inactive

SMILES: CC(O)(CC(=O)O)CC(=O)OCc1ccc(O[C@@H]2O[C@H](CO)[C@@H](O)[C@H](O)[C@H]2O)cc1 (stereo partly drawn)
- activity [13]: -58.1%
- activity change, negative = inhibition [14]: 2.07% [at 29.8 µM]
- activity [15]: 1.65%
- activity [16]: 1.08%
- Potency [6]: inactive
- Potency [7]: inactive
- Potency [8]: inactive
- Potency [10]: inactive
- Potency [11]: inactive

SMILES: C[C@@H]1O[C@@H](O[C@H]2[C@H](OC(=O)[C@]34CCC(C)(C)C[C@H]3C3=CCC5[C@@]6(C)C[C@H](O)[C@H](O[C@@H]7O[C@H](CO)[C@@H](O[C@H]8OC[C@](O)(CO)[C@H]8O)[C@H](O)[C@H]7O)[C@@](C)(CO)C6[C@H](O)C[C@@]5(C)[C@]3(C)C[C@H]4O)OC[C@H](O)[C@@H]2O)[C@H](O)[C@H](O)[C@H]1O[C@@H]1OC[C@@H](O)[C@H](O[C@@H]2OC[C@](O)(CO)[C@H]2O)[C@H]1O (stereo partly drawn)
- outcome [6]: inactive [at 9.52 µM]
- outcome [7]: inactive [at 9.73 µM]
- outcome [8]: inactive [at 11.6 µM]
- activity change, negative = thiol reactive [9]: 502% [at 11.5 µM] (inactive)
- activity, negative = inhibition [10]: 3.67% [at 11.6 µM] (inactive)

SMILES: O=C1CSc2ccccc2N1Cc1cccc(C(F)(F)F)c1
- activity [13]: -10.1%
- activity change, negative = inhibition [14]: -5.12%
- activity [15]: -46.9%
- activity [16]: -11.4%
- Potency [6]: inactive
- Potency [7]: inactive
- Potency [8]: inactive
- Potency [9]: inactive
- Potency [10]: inactive
- Potency [11]: inactive

SMILES: CCc1c(C)nc2c(-c3cnn(-c4cc(CO)ccn4)c3)c[nH]n2c1=O
- Potency [17]: inactive
- Potency [8]: inactive
- Potency [10]: inactive
- Potency [11]: inactive

SMILES: C/C=C/c1ccc2c(c1)[C@@H](C)[C@H](c1ccc(O)cc1)O2
- activity [13]: -8.28%
- activity change, negative = inhibition [14]: 0.447%
- activity [15]: -59.1%
- activity [16]: 0.8%
- Potency [6]: inactive
- Potency [7]: inactive
- Potency [9]: inactive
- Potency [10]: inactive
- Potency [11]: inactive

SMILES: c1cc(OCCCN2CCCCC2)ccc1CN1CCCCC1
- activity [13]: -4.16%
- activity change, negative = inhibition [14]: -2.14%
- activity [15]: -0.228%
- activity [16]: -0.509%
- Potency [6]: inactive
- Potency [7]: inactive
- Potency [8]: inactive
- Potency [10]: inactive
- Potency [11]: inactive

SMILES: CCOc1ccc(NC(=S)N2CCC(C(O)(c3ccccc3)c3ccccc3)CC2)cc1
- Potency [17]: inactive
- Potency [8]: inactive
- Potency [9]: inactive
- Potency [10]: inactive
- Potency [11]: inactive

SMILES: C[C@@H]1CCN(C(=O)N2CCCC2)C[C@@H]1N(C)c1ncnc2[nH]ccc12
- Potency [6]: inactive
- Potency [7]: inactive
- Potency [8]: inactive
- Potency [9]: inactive
- Potency [10]: inactive
- Potency [11]: inactive

SMILES: CO[C@H]1/C=C/[C@@](C)(O)/C=C/C(=O)O[C@H](C)[C@@H](C)CC/C=C/1C
- Potency [6]: inactive
- Potency [7]: inactive
- Potency [8]: inactive
- Potency [9]: inactive
- Potency [10]: inactive
- Potency [11]: inactive
